Experimental data reported in PubChem BioAssay AID624331 (National Center for Advancing Translational Sciences (NCATS), 2012).
Inconclusive results are not listed. Where a call stands in place of a potency, no number is given. Calls of active or inactive are those of the source. Calls follow the shape of the dose curve; as a rule, active = well fitted activation curve with a large enough effect; inconclusive = small, poorly fitted or top-dose-only effect; inactive = no such curve, though single readings can be large or run the other way.

Assay: qHTS assay for re-activators of p53 using a Luc reporter: Hit Validation with no p53 Expressed
Conditions: p53-null cells, luciferase reporter counter-screen; series mostly up to 46.1 µM
How it was run: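 Without p53 expression, cells (1000/well, Opti-MEM + 10% FBS) were exposed 24 h at 37 deg C to compounds in a 1:5 series from 10 mM stock (top 46.1 µM in well). Luminescent signal read 10 min after Amplite addition; actives flag unspecific activation.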

| SMILES | Potency |
| --- | --- |
| CCOc1ccc(NC(=O)C(c2ccccn2)N(C(=O)CCl)c2ccc(OC)cc2)cc1 (stereo not given) | inactive |
| CCOC(=O)N(Cc1ccccc1)C(C(=O)O)C(C(=O)O)N(Cc1ccccc1)C(=O)OCC (stereo not given) | inactive |
| O=C(Nc1ccc(NC(=O)C23CC4CC(CC(C4)C2)C3)cn1)c1ccco1 | inactive |
| O=C(COC(=O)c1cccnc1Cl)Nc1ccc(N2CCCCC2)cc1 | inactive |
| C=Cc1ccc(Cn2c(=O)n(CCCOC)c(=O)c3sccc32)cc1 | inactive |
| Cc1cc(F)ccc1NC(=O)Nc1ccc2c(c1)OCO2 | inactive |
| CC(OC(=O)c1cccc([N+](=O)[O-])c1)C(=O)N1CCc2ccccc21 (stereo not given) | inactive |
| Nc1nonc1-n1nnc(C(=O)N/N=C/c2ccc(OCc3cccc(Cl)c3)cc2)c1CN1CCCCC1 | inactive |
| COc1ccc(N2CCN(CCCNC(=O)C3(S(=O)(=O)c4ccc(Cl)cc4)CC3)CC2)cc1 | inactive |
| N/C(=N\OC(=O)c1ccccc1Cl)c1ccc(Cl)cc1 | inactive |
| COc1ccc(/C(C)=N/Nc2nccnc2Cl)cc1 | inactive |
| O=C(Nc1ncc(Cc2ccccc2)s1)c1cccs1 | inactive |
| Cc1ccc(C(=O)OCC(=O)NCC2COc3ccccc3O2)cc1 (stereo not given) | inactive |
| O=C(/C=C/c1ccco1)Nc1ccc2nn(-c3ccccc3)nc2c1 | inactive |
| Cc1ccc(C2=CC(c3ccc(N(C)C)cc3)n3nnnc3N2)cc1 (stereo not given) | inactive |
| CC(OC(=O)c1cnccn1)C(=O)Nc1nc(-c2cccc([N+](=O)[O-])c2)cs1 (stereo not given) | inactive |
| Cc1ccc(C(=O)N/N=C2\CCc3ccccc32)c(C)c1 | inactive |
| Cc1ccc(NC(=O)/C=C/c2ccco2)nc1 | inactive |
| Cc1ccnc(NC(=O)CCC2CCCCC2)c1 | inactive |
| Nc1nc(-c2ccc([N+](=O)[O-])cc2)cs1 | inactive |

| SMILES | Potency |
| --- | --- |
| Cc1cc(N2CCCCC2)n2ncc(-c3ccc(Cl)cc3)c2n1 | inactive |
| CCN1CCN(/C=N/c2nc3c(s2)CCCC3)CC1 | inactive |
| CC(C)c1ccc(C(O)c2nc3ccccc3n2C)cc1 (stereo not given) | inactive |
| N#Cc1cccc(N=Cc2c(O)ccc3ccccc23)c1 | inactive |
| Cc1cc(C)c2nc(NNC(=O)c3ccc(S(=O)(=O)N4CCCC(C)C4)cc3)sc2c1 (stereo not given) | inactive |
| O=C(N/N=C(\c1ccccc1)c1cccnc1)c1cccc(F)c1 | inactive |
| CCCCCc1nnc(NC(=O)C2CCCO2)s1 (stereo not given) | inactive |
| CCN1CCN(CC(=O)Nc2nc3ccc(C)cc3s2)CC1 | inactive |
| O=C(CC(Nc1ccc(F)cc1)C(=O)OCC(=O)c1cccs1)c1ccccc1 (stereo not given) | inactive |
| CC1CCN(C2=C(NS(=O)(=O)c3ccc(Br)cc3)C(=O)c3ccccc3C2=O)CC1 | inactive |
| O=C(N/N=C/c1sc(=O)[nH]c1-[n+]1ccc2ccccc2c1)c1ccccc1[O-] | inactive |
| O=C(COc1ccc(Cl)cc1Cl)Nc1ccc(Cl)cn1 | inactive |
| CC(C)N1CCc2c(sc(NC(=S)NC(=O)c3ccccc3)c2C#N)C1 | inactive |
| COc1ccc(N(C(=O)Nc2ccc(Cl)cc2)C2=NCCC2)cc1 | inactive |
| O=C(N/N=C/c1cccc(F)c1)NC1CCCCC1 | inactive |
| Cc1ccc(OC(=O)c2cccc(S(=O)(=O)N3CCCC3)c2)c(-n2nc3ccccc3n2)c1 | inactive |
| COc1ccc(N2COC3c4cccc5cccc(c45)C32)cc1 (stereo not given) | inactive |
| COC(=O)c1ccc(-c2nc(-c3cccs3)no2)cc1 | inactive |
| COc1ccc(/C=N/Nc2nncc3ccccc23)cc1 | inactive |
| CC1CCCN(C(=O)CN2C(=O)c3ccccc3S2(=O)=O)C1 (stereo not given) | inactive |
